Test results: the supplement of paper PMC11732987, “Enantioselective OTUD7B fragment discovery through chemoproteomics screening and high-throughput optimisation” (Communications Chemistry, 2025)

Key:
Assay in all cases: log2 ratio of Biotin-Ahx-Ub-VS probe labelling (fragment/DMSO); higher = less target engagement (more negative = stronger competition), active = hit call of the paper (q ≤ 0.05, log2 ratio ≤ -1)
Settings in all cases: compound concentration: 200 uM; treatment time: 3 h
[1] = biological target: USP34 (UniProt Q70CQ2)
Outline: (§1)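 The table lists average log2 ratios of fragment over vehicle, from an unpaired t-test on global-median-normalised Spectronaut label-free quantities. Proteins with ≥2 unique peptides were used. Samples were HEK293T lysate (495 µg) treated in triplicate with fragment at 200 µM or vehicle for 3 h, then with Biotin-Ahx-Ub-VS (0.5 µM final) for 1 h, with labelled DUBs NeutrAvidin-enriched and run by diaPASEF LC-MS/MS.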

[2] = biological target: T1, USP36 (UniProt Q9P275)
T1 sequence (whole entry): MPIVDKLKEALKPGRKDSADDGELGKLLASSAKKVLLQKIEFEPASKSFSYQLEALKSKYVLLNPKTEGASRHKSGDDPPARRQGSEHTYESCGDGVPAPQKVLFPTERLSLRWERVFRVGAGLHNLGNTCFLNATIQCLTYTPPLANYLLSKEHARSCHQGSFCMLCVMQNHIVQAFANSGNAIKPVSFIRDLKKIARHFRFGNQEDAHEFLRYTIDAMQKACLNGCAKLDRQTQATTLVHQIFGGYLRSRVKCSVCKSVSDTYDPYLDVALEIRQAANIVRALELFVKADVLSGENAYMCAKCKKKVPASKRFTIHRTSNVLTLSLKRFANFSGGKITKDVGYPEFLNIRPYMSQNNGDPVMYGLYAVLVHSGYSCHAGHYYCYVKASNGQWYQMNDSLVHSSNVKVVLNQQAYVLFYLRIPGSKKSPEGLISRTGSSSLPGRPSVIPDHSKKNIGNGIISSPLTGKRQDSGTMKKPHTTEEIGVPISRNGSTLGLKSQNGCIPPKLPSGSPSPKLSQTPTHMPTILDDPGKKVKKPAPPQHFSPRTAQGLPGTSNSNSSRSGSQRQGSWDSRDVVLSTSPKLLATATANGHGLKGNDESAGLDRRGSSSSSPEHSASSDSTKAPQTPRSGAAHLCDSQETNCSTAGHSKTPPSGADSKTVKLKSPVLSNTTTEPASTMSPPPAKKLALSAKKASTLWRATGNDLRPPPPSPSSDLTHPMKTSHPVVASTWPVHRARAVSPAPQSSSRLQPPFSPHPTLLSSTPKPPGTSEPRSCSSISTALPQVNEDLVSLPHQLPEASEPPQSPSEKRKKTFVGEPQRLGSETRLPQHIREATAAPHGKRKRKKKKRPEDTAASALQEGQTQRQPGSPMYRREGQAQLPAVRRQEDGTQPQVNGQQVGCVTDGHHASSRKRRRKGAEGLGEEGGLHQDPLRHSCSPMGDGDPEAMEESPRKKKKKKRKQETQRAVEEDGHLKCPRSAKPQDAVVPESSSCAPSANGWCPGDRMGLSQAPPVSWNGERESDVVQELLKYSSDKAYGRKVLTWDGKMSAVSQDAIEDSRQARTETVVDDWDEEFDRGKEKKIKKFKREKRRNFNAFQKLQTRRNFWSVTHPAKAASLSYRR
Outline: as §1

[3] = biological target: T2, USP38 (UniProt Q8NB14)
T2 sequence (whole entry): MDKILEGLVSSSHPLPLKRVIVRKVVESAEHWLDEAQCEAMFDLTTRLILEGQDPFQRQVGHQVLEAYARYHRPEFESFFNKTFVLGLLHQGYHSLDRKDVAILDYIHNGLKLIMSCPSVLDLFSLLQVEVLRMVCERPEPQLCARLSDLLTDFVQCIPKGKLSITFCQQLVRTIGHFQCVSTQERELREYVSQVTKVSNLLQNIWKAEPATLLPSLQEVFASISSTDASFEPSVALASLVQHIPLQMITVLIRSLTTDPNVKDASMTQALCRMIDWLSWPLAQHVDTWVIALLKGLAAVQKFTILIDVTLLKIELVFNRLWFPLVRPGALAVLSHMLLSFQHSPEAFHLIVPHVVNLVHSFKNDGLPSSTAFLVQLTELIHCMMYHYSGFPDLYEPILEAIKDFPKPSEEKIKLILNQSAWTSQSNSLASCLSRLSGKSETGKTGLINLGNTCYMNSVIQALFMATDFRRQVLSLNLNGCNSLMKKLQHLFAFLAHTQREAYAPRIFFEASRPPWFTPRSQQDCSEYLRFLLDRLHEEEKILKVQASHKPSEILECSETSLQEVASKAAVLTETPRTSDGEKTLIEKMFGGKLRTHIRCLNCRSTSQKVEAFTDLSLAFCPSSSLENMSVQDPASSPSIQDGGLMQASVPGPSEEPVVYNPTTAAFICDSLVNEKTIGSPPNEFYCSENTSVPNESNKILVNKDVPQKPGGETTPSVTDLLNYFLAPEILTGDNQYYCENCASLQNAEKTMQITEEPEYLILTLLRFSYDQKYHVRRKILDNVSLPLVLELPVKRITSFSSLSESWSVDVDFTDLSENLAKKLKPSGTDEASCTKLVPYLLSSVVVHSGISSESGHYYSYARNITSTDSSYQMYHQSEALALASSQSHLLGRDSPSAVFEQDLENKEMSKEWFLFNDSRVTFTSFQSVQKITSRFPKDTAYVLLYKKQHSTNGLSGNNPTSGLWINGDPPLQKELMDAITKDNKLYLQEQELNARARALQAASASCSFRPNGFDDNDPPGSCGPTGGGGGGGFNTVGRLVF
Outline: as §1

[4] = biological target: T3, USP39 (UniProt Q53GS9)
T3 sequence (whole entry): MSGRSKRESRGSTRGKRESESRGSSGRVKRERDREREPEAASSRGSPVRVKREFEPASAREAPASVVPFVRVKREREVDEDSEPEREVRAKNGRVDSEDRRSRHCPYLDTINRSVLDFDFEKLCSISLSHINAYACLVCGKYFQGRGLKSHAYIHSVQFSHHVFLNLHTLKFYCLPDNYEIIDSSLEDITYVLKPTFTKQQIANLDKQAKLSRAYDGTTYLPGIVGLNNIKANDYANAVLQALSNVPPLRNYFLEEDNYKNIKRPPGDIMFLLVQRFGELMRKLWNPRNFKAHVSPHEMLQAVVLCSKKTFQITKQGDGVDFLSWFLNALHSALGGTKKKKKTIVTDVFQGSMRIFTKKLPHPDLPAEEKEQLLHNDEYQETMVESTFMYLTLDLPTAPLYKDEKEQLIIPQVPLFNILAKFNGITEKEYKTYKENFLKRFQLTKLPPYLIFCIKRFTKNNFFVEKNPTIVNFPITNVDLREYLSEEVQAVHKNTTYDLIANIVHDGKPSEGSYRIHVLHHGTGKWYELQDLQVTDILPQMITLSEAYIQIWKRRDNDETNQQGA
Outline: as §1

[5] = biological target: T4, USP4 (UniProt Q13107)
T4 sequence (whole entry): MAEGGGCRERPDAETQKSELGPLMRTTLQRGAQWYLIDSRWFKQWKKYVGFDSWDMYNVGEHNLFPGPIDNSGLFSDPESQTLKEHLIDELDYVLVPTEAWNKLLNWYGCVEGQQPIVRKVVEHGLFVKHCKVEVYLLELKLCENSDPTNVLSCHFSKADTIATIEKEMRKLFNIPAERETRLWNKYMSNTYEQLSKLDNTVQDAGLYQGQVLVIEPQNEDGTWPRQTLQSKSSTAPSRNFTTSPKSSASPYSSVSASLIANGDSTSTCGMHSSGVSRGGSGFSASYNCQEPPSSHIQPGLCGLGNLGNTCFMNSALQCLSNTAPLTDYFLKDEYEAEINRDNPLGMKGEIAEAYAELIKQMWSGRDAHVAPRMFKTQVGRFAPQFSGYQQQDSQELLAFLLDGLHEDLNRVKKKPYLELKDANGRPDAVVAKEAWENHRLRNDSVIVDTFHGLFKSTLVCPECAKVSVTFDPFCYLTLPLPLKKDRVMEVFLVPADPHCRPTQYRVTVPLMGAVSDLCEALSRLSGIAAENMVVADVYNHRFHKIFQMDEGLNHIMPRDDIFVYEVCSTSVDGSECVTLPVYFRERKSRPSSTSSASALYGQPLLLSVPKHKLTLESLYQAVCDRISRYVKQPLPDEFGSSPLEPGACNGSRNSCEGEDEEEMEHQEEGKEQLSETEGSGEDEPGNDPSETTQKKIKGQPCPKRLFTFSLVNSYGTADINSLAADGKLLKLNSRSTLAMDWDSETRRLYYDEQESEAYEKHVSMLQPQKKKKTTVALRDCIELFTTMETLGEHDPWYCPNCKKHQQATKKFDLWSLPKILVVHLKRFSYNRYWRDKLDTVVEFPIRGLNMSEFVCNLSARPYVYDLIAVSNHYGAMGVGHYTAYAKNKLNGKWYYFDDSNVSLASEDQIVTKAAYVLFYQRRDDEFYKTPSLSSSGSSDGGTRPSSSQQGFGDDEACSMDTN
Outline: as §1

Measured: log2 ratio of Biotin-Ahx-Ub-VS probe labelling

Chain of USP34 (Q70CQ2 whole entry, the tested form may be a part): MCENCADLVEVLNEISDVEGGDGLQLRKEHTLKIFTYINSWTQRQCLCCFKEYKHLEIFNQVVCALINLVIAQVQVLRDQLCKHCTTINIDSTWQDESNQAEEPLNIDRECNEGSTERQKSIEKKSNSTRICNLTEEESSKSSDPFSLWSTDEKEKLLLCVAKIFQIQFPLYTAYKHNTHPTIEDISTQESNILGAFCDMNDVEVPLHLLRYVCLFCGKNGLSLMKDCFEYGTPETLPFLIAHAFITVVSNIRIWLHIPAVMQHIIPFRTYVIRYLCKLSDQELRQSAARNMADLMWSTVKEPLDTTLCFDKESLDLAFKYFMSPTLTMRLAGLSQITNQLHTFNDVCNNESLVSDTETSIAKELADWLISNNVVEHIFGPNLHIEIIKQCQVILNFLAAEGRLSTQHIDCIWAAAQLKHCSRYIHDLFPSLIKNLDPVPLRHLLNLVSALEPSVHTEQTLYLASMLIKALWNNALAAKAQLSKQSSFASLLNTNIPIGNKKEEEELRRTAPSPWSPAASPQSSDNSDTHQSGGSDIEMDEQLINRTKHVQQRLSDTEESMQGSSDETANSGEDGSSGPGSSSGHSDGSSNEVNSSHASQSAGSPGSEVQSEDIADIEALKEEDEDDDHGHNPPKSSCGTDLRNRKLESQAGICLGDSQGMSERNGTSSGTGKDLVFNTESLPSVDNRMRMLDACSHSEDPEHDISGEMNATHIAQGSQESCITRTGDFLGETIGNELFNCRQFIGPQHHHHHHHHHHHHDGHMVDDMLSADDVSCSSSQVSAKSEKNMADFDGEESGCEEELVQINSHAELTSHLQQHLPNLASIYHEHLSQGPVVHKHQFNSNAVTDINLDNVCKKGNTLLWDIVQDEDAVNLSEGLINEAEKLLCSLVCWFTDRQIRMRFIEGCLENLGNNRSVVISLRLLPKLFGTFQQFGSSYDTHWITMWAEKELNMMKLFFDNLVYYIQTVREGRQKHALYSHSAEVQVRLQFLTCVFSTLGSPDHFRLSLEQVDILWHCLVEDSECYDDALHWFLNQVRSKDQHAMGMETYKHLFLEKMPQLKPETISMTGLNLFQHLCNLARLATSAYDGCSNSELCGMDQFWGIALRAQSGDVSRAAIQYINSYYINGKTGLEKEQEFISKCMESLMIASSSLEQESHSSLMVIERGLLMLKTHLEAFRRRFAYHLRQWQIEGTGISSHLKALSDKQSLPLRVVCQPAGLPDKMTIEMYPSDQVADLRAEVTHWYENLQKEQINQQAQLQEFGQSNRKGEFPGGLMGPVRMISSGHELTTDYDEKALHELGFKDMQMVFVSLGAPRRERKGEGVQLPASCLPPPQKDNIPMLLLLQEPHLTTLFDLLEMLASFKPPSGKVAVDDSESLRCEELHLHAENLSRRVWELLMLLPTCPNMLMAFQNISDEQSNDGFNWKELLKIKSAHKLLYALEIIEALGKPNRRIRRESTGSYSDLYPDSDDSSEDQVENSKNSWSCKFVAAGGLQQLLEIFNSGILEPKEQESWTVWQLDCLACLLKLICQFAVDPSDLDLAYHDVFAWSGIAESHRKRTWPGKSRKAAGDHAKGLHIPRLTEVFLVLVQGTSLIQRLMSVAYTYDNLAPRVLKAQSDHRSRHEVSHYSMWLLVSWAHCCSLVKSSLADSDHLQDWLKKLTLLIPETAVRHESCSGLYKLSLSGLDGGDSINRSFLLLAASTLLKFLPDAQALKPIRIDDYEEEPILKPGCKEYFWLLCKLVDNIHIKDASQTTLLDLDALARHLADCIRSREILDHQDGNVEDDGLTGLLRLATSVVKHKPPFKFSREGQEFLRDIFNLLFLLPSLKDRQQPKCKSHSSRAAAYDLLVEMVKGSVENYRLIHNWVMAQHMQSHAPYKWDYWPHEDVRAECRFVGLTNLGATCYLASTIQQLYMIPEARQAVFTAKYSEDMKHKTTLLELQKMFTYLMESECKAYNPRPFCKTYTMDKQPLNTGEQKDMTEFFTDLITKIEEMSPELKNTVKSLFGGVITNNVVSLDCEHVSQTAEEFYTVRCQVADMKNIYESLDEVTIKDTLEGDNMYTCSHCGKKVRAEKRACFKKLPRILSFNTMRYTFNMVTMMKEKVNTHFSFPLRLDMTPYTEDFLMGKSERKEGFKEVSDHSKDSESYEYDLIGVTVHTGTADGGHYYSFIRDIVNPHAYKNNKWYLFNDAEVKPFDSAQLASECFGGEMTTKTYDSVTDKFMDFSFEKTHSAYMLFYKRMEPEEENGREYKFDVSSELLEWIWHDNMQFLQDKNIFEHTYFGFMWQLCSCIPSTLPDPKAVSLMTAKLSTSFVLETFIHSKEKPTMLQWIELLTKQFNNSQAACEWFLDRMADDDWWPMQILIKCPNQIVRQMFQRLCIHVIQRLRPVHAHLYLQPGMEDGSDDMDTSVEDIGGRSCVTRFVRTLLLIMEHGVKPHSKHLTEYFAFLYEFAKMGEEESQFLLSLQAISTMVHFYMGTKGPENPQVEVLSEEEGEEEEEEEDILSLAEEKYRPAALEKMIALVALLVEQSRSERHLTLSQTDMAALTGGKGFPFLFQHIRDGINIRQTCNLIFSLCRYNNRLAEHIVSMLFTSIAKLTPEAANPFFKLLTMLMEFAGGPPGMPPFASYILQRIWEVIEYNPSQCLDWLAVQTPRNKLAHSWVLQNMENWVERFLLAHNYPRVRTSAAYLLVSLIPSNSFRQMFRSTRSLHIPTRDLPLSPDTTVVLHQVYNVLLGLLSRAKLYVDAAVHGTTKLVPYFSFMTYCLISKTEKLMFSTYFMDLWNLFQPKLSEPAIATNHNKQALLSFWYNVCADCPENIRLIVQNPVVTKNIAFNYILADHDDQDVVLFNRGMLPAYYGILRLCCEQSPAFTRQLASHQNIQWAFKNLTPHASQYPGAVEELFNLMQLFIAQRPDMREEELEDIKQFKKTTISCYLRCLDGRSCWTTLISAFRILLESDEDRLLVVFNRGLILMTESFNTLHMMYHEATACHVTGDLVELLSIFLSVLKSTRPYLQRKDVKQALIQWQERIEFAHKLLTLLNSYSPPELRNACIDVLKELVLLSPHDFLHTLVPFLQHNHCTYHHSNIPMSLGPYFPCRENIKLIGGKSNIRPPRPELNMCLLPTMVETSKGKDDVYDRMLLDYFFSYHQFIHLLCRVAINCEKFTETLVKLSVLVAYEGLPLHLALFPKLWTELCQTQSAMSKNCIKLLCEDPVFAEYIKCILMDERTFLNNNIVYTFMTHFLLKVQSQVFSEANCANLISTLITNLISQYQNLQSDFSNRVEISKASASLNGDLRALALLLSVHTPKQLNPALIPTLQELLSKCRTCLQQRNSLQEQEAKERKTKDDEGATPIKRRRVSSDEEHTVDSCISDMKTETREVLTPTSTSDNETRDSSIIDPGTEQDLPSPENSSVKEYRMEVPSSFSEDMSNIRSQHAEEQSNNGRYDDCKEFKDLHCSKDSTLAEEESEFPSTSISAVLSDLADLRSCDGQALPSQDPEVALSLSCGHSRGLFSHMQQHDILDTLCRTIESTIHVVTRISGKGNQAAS

Cc1cc(Cl)ccc1NC(=O)CCl
inactive: [1] -0.254 | [2] -0.182 | [3] -0.0702 | [4] 0.072 | [5] -0.0162
